A selection: hits, their analogues and other compounds. The true share with any hit is near 3.2%.
IL2 activator – activates IL-2 in a cell-based reporter assay | IL-2 activation reporter assay, cell-based qHTS; stimulated with anti-CD3/CD4/CD28 beads; in transgenic mouse T cells | activation, % (series mostly up to about 46 µM) | hit rate 0.065% among 360,000 | AID 652025; in the data active = activation above about 50%; inconclusive = mostly about 30% to 49%
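EGFP and DsRed fluorescence is measured by plate cytometry in unstimulated transgenic mouse T cells exposed to compound for 60 minutes, then stimulated 18 hours at 37 degrees C with anti-CD3/anti-CD4 beads plus anti-CD28.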
A549 viability – kills or reduces viability of A549 cells in Nrf2 counter-screen; A549 ARE-Fluc cells, CellTiter-Fluor viability, 18-24 h; Potency, µM (highest dose often 46 µM), most hits filed as inhibitors; hit rate 0.16% among 390,000
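A549 ARE-Fluc cells in 5% FBS OPTI-MEM, 5000 cells/well, rested 2 h then exposed to compounds in concentration-response for 18-24 h at 37 °C. Viability by CellTiter-Fluor fluorescence (Ex 405/Em 525) after 30 min; luciferase luminescence (BugLite, 15 min, RT) read afterwards.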
Nrf2 inh – inhibitors of Nrf2 signaling | Potency, µM (top dose mostly 46 µM), most hits filed as inhibitors | hit rate 2.1% among 360,000 | A549 ARE-Fluc reporter, luciferase luminescence, 18-24 h; also: nearly all actives have a fitted effect of over 60% in size
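Nrf2 activity is the BugLite luminescence, read 15 min after reagent at room temperature, following CellTiter-Fluor cytotoxicity readout (30 min, 37C). Compound titrations were applied for 18-24 h to 5000 A549 ARE_Fluc cells/well in 5% FBS OPTI-MEM.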
Nrf2 activator – activates Nrf2 signaling; Potency, µM (highest dose often 46.1 µM), actives largely listed as activators; AREc32 ARE-luciferase reporter (MCF7-derived line), luminescence, 24 h; hit rate 0.31% among 410,000; also: nearly all actives have a fitted effect of over 65% in size
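AREc32_Fluc, 1000 cells/well, OPTI-MEM + 5% FBS, o/n 37 deg C 5% CO2; 23 nL cpd by pin tool, 24 hr; Steady-Glo 30 min RT, luminescence.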
p53 reactivator – mutant p53 re-activation in reporter cells; Potency, µM (highest dose often 92.2 µM), actives largely listed as activators; H1299 p53-A138V BP100-luciferase reporter, luminescence, 24 h; hit rate 0.063% among 320,000; also: nearly all actives have a fitted effect of over 45% in size
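p53-null H1299 cells stably carrying temperature-sensitive p53-A138V and a BP100-luciferase reporter were pinned with compounds (4-point, 1:5 series) and held 24 hrs at 37 deg C. Luminescence was read 10 min after detection reagent.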
BRCA1 expr up – activators of BRCA1 expression. hit rate 1.1% among 380,000. MCF7-BRCA1-FFLuc reporter, luminescence, 48 h; response scale: scaled: vehicle 0%, 10 µM genistein 100%. Potency, µM (top dose mostly 46.1 µM), hits mostly activators; also: nearly all actives have a fitted effect of over 80% in size
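Luminescence from a BRCA1-driven firefly luciferase in MCF7 cells was the read-out, taken 15 min after substrate addition following 48 h compound exposure at 37 °C. Data were normalized to a 10 microM genistein control and DMSO vehicle.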
Hits are given with their value; i = inactive; ? = inconclusive; nt = no result shown. Unless noted, calls follow the shape of the dose curve; as a rule, active = well fitted curve in the direction sought with a large enough effect; inconclusive = small, poorly fitted or top-dose-only effect, or another doubt; inactive = no such curve, though single readings can be large; an effect the other way counts as inactive or inconclusive.

SMILES	IL2 activator	A549 viability	Nrf2 inh	Nrf2 activator	p53 reactivator	BRCA1 expr up
Cc1ccc(-n2c(C)cc(C(=O)COc3cccnc3[N+](=O)[O-])c2C)cc1	i	i	3.3µM	i	?	i
CCOC(=O)Nc1ccc2c(c1)C(=NO)c1ccccc1-2	i	i	?	i	nt	i
CCNc1c([N+](=O)[O-])c(=O)n(CC)c2ccccc12	i	i	i	i	i	i
CCCCC(=O)/C=C/n1c(=S)oc2ccccc21	i	i	?	10µM	?	i
CCc1ccc2oc(-c3ccc(C)c(NC(=O)COc4ccccc4Cl)c3)nc2c1	nt	nt	nt	nt	nt	i
CNC(=S)N/N=C/c1c(C)c(C(=O)c2ccc(F)cc2)n2ccccc12	83.3	i	i	i	i	i
Cc1nc(C#N)c(N/N=C/c2cccc(Cl)c2)o1	i	i	i	i	?	22.4µM
CC(C)(C)c1ccc(C(=O)Nc2cc(-c3nc4ccccc4o3)ccc2Cl)cc1	nt	i	i	i	nt	nt
CCCNC(=S)N1CCN(c2nc(-c3cccc(OC)c3)cs2)CC1	i	i	?	i	nt	i
O=C(Nc1ccc(S(=O)(=O)Nc2ccccc2)cc1)C1COc2ccccc2O1 (stereo unspecified)	i	i	18µM	i	i	i
O=C(CCN1C(=O)/C(=C/c2ccccc2)SC1=S)Nc1ccccn1	i	i	i	i	i	i
Cc1ccc(N(Cc2cccs2)C(=O)c2ccccc2)cc1	nt	i	i	i	nt	i
COc1ccc(/C(N)=N/OC(=O)c2ccco2)cc1OC	i	i	?	?	?	7.94µM
O=C(NCCc1ccc(F)cc1)c1cccs1	i	i	i	i	?	11.2µM
CCOC(=O)c1ccc(NC(=O)C(Cc2ccccc2)N2Cc3ccccc3C2=O)cc1 (stereo unspecified)	nt	i	?	i	nt	nt
N=C1S/C(=C\c2ccc(-c3cccc(Cl)c3)o2)C(=O)N1c1nccs1	i	?	8.2µM	i	?	i
CCCCOc1ncnc2c1[nH]c1ccc(F)cc12	i	i	2.06µM	i	i	i
COc1ccc(CN(CCCN)c2ccc(Br)cn2)cc1	nt	i	?	nt	nt	i
COC(=O)c1c(C)oc2ccc(N(C(=O)c3ccncc3)S(=O)(=O)c3ccc(C)cc3C)cc12	i	?	6.5µM	i	i	i
O=S(=O)(NCc1ccccc1)c1ccc(S(=O)(=O)NCC2CCCO2)cc1 (stereo unspecified)	i	i	i	i	i	i
COc1ccc(/C=C/C(=O)Nc2ccc(OC)nc2)cc1	i	i	?	i	i	i
COc1ccc(N2CCN(C(=O)c3ccc(N(C)S(=O)(=O)c4ccc(C)cc4)cc3)CC2)cc1	i	i	18.4µM	i	i	i
Cc1cccc(N2C(=O)CS(=O)(=O)C23C(=O)N(C)c2ccccc23)c1 (stereo unspecified)	nt	i	i	i	nt	i
CC(C)Cn1c(N)c(C(=O)COC(=O)C2Cc3ccccc3CN2S(C)(=O)=O)c(=O)n(C)c1=O (stereo unspecified)	i	i	21µM	i	i	i
CCCCOc1ncnc2c1[nH]c1ccccc12	i	?	8.2µM	i	?	i
SMILES	IL2 activator	A549 viability	Nrf2 inh	Nrf2 activator	p53 reactivator	BRCA1 expr up
Cc1cccc(NC(=O)c2ccc(CNS(=O)(=O)c3ccc4c(c3)C(C)(C)C(=O)N4C)cc2)c1	nt	i	20.6µM	i	nt	nt
O=C(N/N=C/c1ccc(OC(=O)c2ccccc2Cl)cc1)c1cc(O)cc(O)c1	i	i	6.51µM	i	i	i
COc1cccc2cc(S(=O)(=O)c3ccc(F)c(C)c3)c(=O)oc12	nt	i	i	?	nt	nt
O=c1c2cccnc2n(Cc2cccc(F)c2)c(=O)n1Cc1ccc(F)cc1	nt	i	i	i	nt	i
COc1cccc(C(=O)N2CCN(c3ccc(N4CCOCC4)nn3)CC2)c1	i	i	i	i	i	i
O=C(O)c1cc2ccccc2c(Cc2c(O)c(C(=O)O)cc3ccccc23)c1O	nt	nt	nt	nt	nt	i
COC(=O)c1cc(=O)n(Cc2ccco2)c(=Nc2ccc(F)c(Cl)c2)s1	i	?	26µM	i	i	i
COCc1cc(C)nc2sc(C(=O)Nc3cccc(OC)c3)c(N)c12	i	i	i	i	i	2.51µM
CC(C)OC(=O)n1c(=S)oc2ccccc21	i	i	i	i	i	i
Cc1cc2c(cc1C)-n1nnnc1C(N1CCN(C(=O)OCc3ccccc3)CC1)C(=O)N2 (stereo unspecified)	i	nt	nt	nt	nt	nt
O=C(CNC(=S)N(Cc1ccccc1)Cc1ccccc1F)NCc1ccc(Cl)cc1	i	?	25.9µM	i	i	i
COc1ccc(/C=N/n2cnn(Cc3ccccc3Cl)c2=S)cc1OC	i	i	18µM	i	i	i
COc1ccccc1C=C1SC(=S)NC1=O	i	i	i	i	nt	i
COc1ccc(N(Cc2ccccc2)S(=O)(=O)c2cccc(C(=O)Nc3ncccc3C)c2)cc1	i	i	18µM	i	i	i
CN(c1ccc(C(=O)Nc2cccc(O)c2)cc1)S(=O)(=O)c1ccccc1	i	i	i	i	i	i
CC(=O)N1CCc2cc(S(=O)(=O)NC(Cc3ccccc3)C(=O)NCc3ccccc3Cl)ccc21 (stereo unspecified)	nt	i	i	i	nt	nt
CCC(=O)N1N=C(c2ccc(NS(=O)(=O)c3ccc(C)cc3)cc2)CC1c1ccco1 (stereo unspecified)	i	i	18µM	i	i	i
O=C(c1ccccc1)c1cc2ccccc2o1	i	i	nt	i	?	10µM
Cc1cc(NC(=O)C2CCN(S(=O)(=O)c3ccc4[nH]c(=O)oc4c3)CC2)ccc1Br	nt	i	?	i	nt	nt
Cc1nc2ccc(NC(=O)c3cccs3)cc2s1	i	i	i	?	?	6.31µM
CCc1ccc2ncc(S(=O)(=O)c3ccc(C)c(C)c3)c(N3CCCC3)c2c1	i	i	23µM	i	i	i
O=C(CN1C(=O)c2ccccc2S1(=O)=O)c1cccc(Br)c1	i	i	i	i	i	i
C=C(C)c1cccc(C(C)(C)NC(=O)Nc2ccc(OC)nc2)c1	i	11.6µM	?	i	i	i
CCOc1ccc(C(=O)/C=C/c2cn(CC(O)CN3CCc4ccccc43)c3ccccc23)cc1 (stereo unspecified)	nt	?	i	i	nt	i
COc1cccc2[nH]c(=O)c(-c3ccccc3)cc12	i	i	?	i	?	3.16µM
SMILES	IL2 activator	A549 viability	Nrf2 inh	Nrf2 activator	p53 reactivator	BRCA1 expr up
Cc1ccc(NC(=O)Cn2c(=O)n(Cc3ccccc3)c(=O)c3sc4ccccc4c32)cc1	nt	i	i	i	nt	nt
O=[N+]([O-])c1ccc(NN=Cc2ccco2)nc1	i	?	?	0.89µM	nt	10µM
Cn1c2ccccc2c2c(C(=O)N3CCN(c4cccc(Cl)c4)CC3)cn(C3CCCCC3)c(=O)c21	nt	i	?	i	nt	nt
CCOc1ccc(CN(CCc2ccc3c(c2)OCO3)Cc2cc(OC)cc(OC)c2)cc1	nt	i	i	i	nt	nt
CCC(=O)N(Cc1ccco1)c1nc(-c2ccc(OC)cc2)cs1	i	i	i	i	i	i
COc1ccc(C(=O)Nc2nnc(-c3ccc(F)cc3)s2)c(OC)c1	i	i	16µM	i	i	i
